Experimental data as given in PubChem BioAssay AID1159580 (chemical genetic matrix, 2015).
Where “and” joins values, the source holds several entries; their conditions need not be identical. Identical values can stand only once. In all, about 5,500 compounds went through this assay and about 2,000 (36%) were called active. Not shown: some 18% with an inconclusive outcome. Cut-off read from the data, not from the text of the source: active = normalized growth mostly below about 0.91 (no sharp cut-off); inconclusive = no clear call, values can overlap the other calls; inactive = mostly above about 0.92. This is one part of the list.

Experiment: chemical genetic growth profiling, strain panel (AID 1159580);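 note: tested at 20 µM; growth read once vehicle control cultures reached saturation at 30 °C; 1 = growth at the plate median or of vehicle wells; lower values mean less growth of the strain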
Details: S. cerevisiae deletion strains, growth OD

Measured: normalized growth

Cn1c(=O)c2[nH]cnc2n(C)c1=O
inactive: locus YAL013W, strain DEP1, stronger effect = lower value 0.996 | locus YAL021C, strain ccr4, stronger effect = lower value 1.03 | locus YAL026C, strain drs2, stronger effect = lower value 1.03 | locus YAL030W, strain snc1, stronger effect = lower value 1.02 | locus YAL040C, strain CLN3, stronger effect = lower value 0.999 | locus YBL061C, strain skt5, stronger effect = lower value 1.02 | locus YBR009C, strain hhf1, stronger effect = lower value 1 | locus YBR021W, strain FUR4, stronger effect = lower value 0.968 | locus YBR023C, strain chs3, stronger effect = lower value 1.04 | locus YBR171W, strain sec66, stronger effect = lower value 1.04 | locus YBR229C, strain ROT2, stronger effect = lower value 0.983 | locus YBR231C, strain swc5, stronger effect = lower value 1.02 | locus YBR279W, strain paf1, stronger effect = lower value 1.02 | locus YCL011C, strain gbp2, stronger effect = lower value 1.02 | locus YCL016C, strain dcc1, stronger effect = lower value 1.04 | locus YCL029C, strain bik1, stronger effect = lower value 0.966 | locus YCL061C, strain MRC1 (second series), stronger effect = lower value 1 | locus YCL069W, strain vba3, stronger effect = lower value 1 | locus YCR088W, strain abp1, stronger effect = lower value 1.02 | locus YDL005C, strain med2, stronger effect = lower value 1.02 | locus YDL035C, strain GPR1, stronger effect = lower value 0.996 | locus YDL040C, strain nat1, stronger effect = lower value 1.02 | locus YDL074C, strain BRE1, stronger effect = lower value 1.02 | locus YDL101C, strain DUN1, stronger effect = lower value 0.985 | locus YDL134C, strain PPH21, stronger effect = lower value 0.985 | locus YDL185W, strain tfp1, stronger effect = lower value 0.979 | locus YDL192W, strain arf1, stronger effect = lower value 0.964 | locus YDR001C, strain nth1, stronger effect = lower value 1.01 | locus YDR069C, strain doa4, stronger effect = lower value 1.02 | locus YDR101C, strain arx1, stronger effect = lower value 0.975 | locus YDR137W, strain rgp1, stronger effect = lower value 1.04 | locus YDR150W, strain NUM1, stronger effect = lower value 0.99 | locus YDR159W, strain sac3, stronger effect = lower value 0.982 | locus YDR162C, strain NBP2, stronger effect = lower value 1.01 | locus YDR195W, strain ref2 1.01 | locus YDR297W, strain sur2, stronger effect = lower value 1.03 | locus YDR318W, strain mcm21, stronger effect = lower value 0.976 | locus YDR334W, strain swr1, stronger effect = lower value 1.02 | locus YDR335W, strain msn5, stronger effect = lower value 1.04 | locus YDR388W, stronger effect = lower value 0.975 | locus YDR392W, strain spt3, stronger effect = lower value 1.05 | locus YDR502C, strain sam2, stronger effect = lower value 1 | locus YEL003W, strain gim4, stronger effect = lower value 0.997 | locus YEL037C, strain rad23, stronger effect = lower value 1.02 | locus YEL061C, strain CIN8 (second series), stronger effect = lower value 1.02 | locus YEL061C, strain CIN8, stronger effect = lower value 0.989 | locus YER002W, strain NOP16, stronger effect = lower value 0.993 | locus YER015W, strain faa2, stronger effect = lower value 1.02 | locus YER016W, strain bim1, stronger effect = lower value 1.02 | locus YER110C, stronger effect = lower value 0.978 | locus YER111C, strain swi4, stronger effect = lower value 1 | locus YER155C, strain BEM2 (second series), stronger effect = lower value 1.02 | locus YER155C, strain BEM2, stronger effect = lower value 0.992 | locus YER167W, strain BCK2, stronger effect = lower value 0.988 | locus YFR010W, strain ubp6, stronger effect = lower value 0.99 | locus YGL078C, strain dbp3, stronger effect = lower value 0.987 | locus YGL086W, strain mad1, stronger effect = lower value 0.989 | locus YGL167C, strain pmr1, stronger effect = lower value 1.02 | locus YGL173C, strain kem1, stronger effect = lower value 1.02 | locus YGL227W, strain vid30, stronger effect = lower value 1.01 | locus YGL240W, strain doc1, stronger effect = lower value 1.02 | locus YGL248W, strain PDE1, stronger effect = lower value 0.99 | locus YGL253W, strain hxk2, stronger effect = lower value 1.03 | locus YGR078C, strain PAC10, stronger effect = lower value 0.992 | locus YGR135W, strain pre9, stronger effect = lower value 0.976 | locus YGR229C, strain SMI1, stronger effect = lower value 1.03 | locus YGR252W, strain gcn5, stronger effect = lower value 1.05 | locus YHR013C, strain ard1, stronger effect = lower value 1.05 | locus YHR027C, strain rpn1, stronger effect = lower value 1.02 | locus YHR030C, strain SLT2, stronger effect = lower value 0.984 and 0.992 | locus YHR079C, strain IRE1 (second series), stronger effect = lower value 0.965 | locus YHR079C, strain IRE1, stronger effect = lower value 0.988 | locus YHR094C, strain hxt1, stronger effect = lower value 0.985 | locus YHR129C, strain ARP1, stronger effect = lower value 0.995 | locus YHR142W, strain chs7, stronger effect = lower value 1.05 | locus YHR200W, strain rpn10, stronger effect = lower value 0.979 | locus YIL066C, strain RNR3, stronger effect = lower value 0.989 | locus YIL073C, strain SPO22, stronger effect = lower value 0.94 | locus YIL125W, strain kgd1, stronger effect = lower value 0.983 | locus YIR030C, strain dcg1, stronger effect = lower value 0.97 | locus YJL092W, strain hpr5, stronger effect = lower value 1.01 | locus YJL095W, strain BCK1 (second series), stronger effect = lower value 1.03 | locus YJL095W, strain BCK1, stronger effect = lower value 1.01 and 0.99 | locus YJL115W, strain asf1, stronger effect = lower value 1.03 | locus YJL129C, strain trk1, stronger effect = lower value 1.04 | locus YJL134W, strain LCB3, stronger effect = lower value 0.989 | locus YJL154C, strain vps35, stronger effect = lower value 1.01 | locus YJL164C, strain tpk1, stronger effect = lower value 1.01 | locus YJL166W, strain qcr8, stronger effect = lower value 1.02 | locus YJL168C, strain set2, stronger effect = lower value 0.978 | locus YJL187C, strain SWE1 (second series), stronger effect = lower value 0.984 | locus YJL187C, strain SWE1, stronger effect = lower value 1 | locus YJR043C, strain POL32, stronger effect = lower value 0.997
